# Laboratory results taken from publication PMC4336329 (PLoS ONE, 2015).
# The campaign covered roughly 310,000 compounds. About 14,000 (4.5%) showed an effect of 50% or more. The effect is printed as a negative number. For the sample, strong results were picked, then their nearest neighbours and some compounds at random.
# Target: human ether-à-go-go-related gene (hERG) potassium channel (human, UniProt Q12809)
# Assay: primary screen, population patch clamp on CHO cells stably expressing hERG; higher = less effect of the substance
# 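Further: peak tail current of the secondary pulse compared with the same well before compound.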
# Sequence of human ether-à-go-go-related gene (hERG) potassium channel (Q12809 whole entry, looked up): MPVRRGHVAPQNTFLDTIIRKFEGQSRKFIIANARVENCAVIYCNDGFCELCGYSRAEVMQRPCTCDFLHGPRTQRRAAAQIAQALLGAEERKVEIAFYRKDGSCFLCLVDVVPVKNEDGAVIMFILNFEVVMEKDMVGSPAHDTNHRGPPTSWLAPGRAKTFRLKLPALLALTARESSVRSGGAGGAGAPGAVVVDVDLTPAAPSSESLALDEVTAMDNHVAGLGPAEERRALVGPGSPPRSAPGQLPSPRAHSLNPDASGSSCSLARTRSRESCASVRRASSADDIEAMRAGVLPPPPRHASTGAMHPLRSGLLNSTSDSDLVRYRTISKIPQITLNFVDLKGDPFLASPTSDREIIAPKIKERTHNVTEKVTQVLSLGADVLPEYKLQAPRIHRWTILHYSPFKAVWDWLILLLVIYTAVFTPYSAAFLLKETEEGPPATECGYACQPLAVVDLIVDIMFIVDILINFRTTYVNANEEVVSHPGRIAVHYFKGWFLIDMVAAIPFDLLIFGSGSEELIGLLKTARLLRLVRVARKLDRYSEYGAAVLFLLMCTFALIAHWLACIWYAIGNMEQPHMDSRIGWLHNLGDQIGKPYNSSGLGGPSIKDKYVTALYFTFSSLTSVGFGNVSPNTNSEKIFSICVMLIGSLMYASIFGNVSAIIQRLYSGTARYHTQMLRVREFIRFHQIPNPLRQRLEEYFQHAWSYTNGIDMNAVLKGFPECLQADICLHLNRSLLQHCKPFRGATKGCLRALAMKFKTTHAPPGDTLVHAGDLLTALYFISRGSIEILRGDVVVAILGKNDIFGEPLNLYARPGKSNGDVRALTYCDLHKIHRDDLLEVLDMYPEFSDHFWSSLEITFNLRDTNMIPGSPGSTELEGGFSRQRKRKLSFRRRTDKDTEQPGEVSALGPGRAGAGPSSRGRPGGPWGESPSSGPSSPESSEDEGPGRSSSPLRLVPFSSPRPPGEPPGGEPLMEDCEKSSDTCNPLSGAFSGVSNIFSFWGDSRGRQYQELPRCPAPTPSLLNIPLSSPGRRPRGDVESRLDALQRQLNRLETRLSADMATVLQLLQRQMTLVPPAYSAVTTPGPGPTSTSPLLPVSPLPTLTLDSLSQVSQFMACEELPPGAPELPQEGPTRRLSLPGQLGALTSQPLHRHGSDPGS
row,SMILES,"hERG current change (%, negative = inhibition) at 10uM [%]"
1,Cn1nccc1C(=O)N1CCc2c([nH]c3ccccc23)C1c1ccc(F)cc1 (centres unmarked),-19.4
2,CCOc1cc(CNCCCN2CCOCC2)ccc1OCC(=O)Nc1cccc2ccccc12.Cl,-7.77
3,CCC(=O)c1ccc(OCC(=O)N2CCN(c3ccccn3)CC2)cc1,-31.5
4,COc1ccc(-n2ncc3c(=O)n(CC(=O)N(C(C)C)C(C)C)cnc32)cc1,0.562
5,COc1ccc(C(=O)Nc2cccc(NC(=O)c3cccs3)c2)cc1OC,8.5
6,CCCNC(=O)c1cccc(COCC(F)(F)F)c1,-2.57
7,COc1ccc(C(=O)NCCN2CCN(C(=O)c3ccc(OC)cc3)CC2)cc1,-75.2
8,C=CCOC(=O)C1=C[C@@H](c2ccc(Br)cc2)[C@H](CCCO)[C@@H](OCC)O1,-22.6
9,O=C(c1ccc2c(Cl)c3c(nc2c1)CCCC3)N1CCC(N2CCCCC2)CC1,-46
10,CC(=O)C1CCN(Cc2ccccc2)CC1,20.5
11,COc1ccc(C(=O)Nc2ccccc2)cc1NC(=O)c1ccc([N+](=O)[O-])cc1,-56.8
12,Cc1ccc2[nH]c(=O)c(CN(CCCN(C)C)C(=O)Nc3cccc(Cl)c3)cc2c1,-53.6
13,OCCC1CN(CCCn2cccn2)CCN1Cc1ccccc1 (centres unmarked),-8.62
14,CCC1CCCCN1S(=O)(=O)c1ccccc1 (centres unmarked),-13
15,CCCCN=Cc1c(C)[nH]n(-c2ccccc2)c1=S,-4.64
16,C=CCn1c(SCCCc2ccccc2)nc2c1c(=O)[nH]c(=O)n2C,-26.1
17,Cc1c(/C=N/NC(N)=O)c2ccccn2c1C(=O)c1ccc(F)cc1,-5.23
18,Cc1ccc2cccc(S(=O)(=O)N3CCN(c4cccc(Cl)c4)CC3)c2n1,-2.91
19,Cc1ccc(/C=C/C(=O)O)cc1S(=O)(=O)N(CCO)CCO,8.09
20,O=C(Nc1ccc2c(c1)OCO2)C(c1ccc(Cl)cc1)N1CCN(C(=O)c2ccco2)CC1 (centres unmarked),-40
21,CN1CCN(CC(=O)Nc2cccc([N+](=O)[O-])c2)CC1,3.24
22,COc1ccc(/C=N/NC(=O)c2ccncc2)cc1CN1CCN(c2ccc(F)cc2)CC1,-77
23,CCN(CC(=O)NCc1cccs1)S(=O)(=O)c1c(F)cccc1F,0.594

row,SMILES,"hERG current change (%, negative = inhibition) at 10uM [%]"
1,COc1ccccc1CN=c1c([N+](=O)[O-])nn(-c2ccc3c(c2)OCCO3)n1O,-7.21
2,COc1ccc(OC)c(NC(=O)NNC(=O)c2cc3occc3[nH]2)c1,14.3
3,OC(CN1CCN(c2cccc(Cl)c2)CC1)c1ccc(F)cc1 (centres unmarked),-47.2
4,O=C(C1COc2ccccc2O1)N1CCN(c2nc3ccc([N+](=O)[O-])cc3s2)CC1 (centres unmarked),-29.8
5,CC(C)c1ccc2oc(=O)cc(CN3CCN(c4ccccc4)CC3)c2c1,-10.4
6,Clc1cccc(-c2sc(Nc3ccccc3)n[n+]2-c2ccccc2)c1Cl.[Cl-],5.53
7,Clc1ccccc1-c1nnc2sc(-c3cccs3)nn12,-4.57
8,COc1ccc(C(CNC(=O)c2cc3ccccc3o2)N2CCCC2)cc1 (centres unmarked),-38.6
9,O=C(CCc1ccccc1)N1CCN(c2ccc(F)cc2)CC1,-23
10,COc1ccc(-c2csc(-c3cccs3)n2)c(OC)c1,15.8
11,COc1ccccc1/C=C1\SC(=S)N(CCC(=O)NCCc2ccc(O)cc2)C1=O,15.1
12,CCN(CC)CCCNc1cc(C(F)(F)F)c(C#N)c2nc3ccccc3n12,-18.4
13,Cc1ccc(C(=O)N/C(=C/c2cccs2)C(=O)NCCCn2ccnc2)cc1,-71.9
14,COc1ccccc1CNC(=O)CCc1nc2ccccc2c(=O)[nH]1,-1.26
15,NNc1nc2sc3c(c2c(=O)[nH]1)CCc1ccccc1-3,7.46
16,CC1(C)CC(=O)c2cc(C(=O)NC3CCSC3=O)c(=O)n(-c3ccccc3)c2C1 (centres unmarked),-0.214
17,Cc1ccc2c(c1)[C@@H]1CN(C)CC[C@@H]1N2S(=O)(=O)c1ccc(F)cc1.Cl,-29.1
18,CCOC(=O)c1nc2cc3n(c(CC(C)C)c-2c1C)CC(C)=C3C.Cl,-74
19,Cc1ccc(-c2[nH]c3ccccc3c2SCCN)cc1,-27.6
20,COc1ccc(CN2CCN(CC3CC3)CC2CCO)c(C)c1C (centres unmarked),-0.714
21,CC1(C)CC(=O)C(C=NCCN2CCN(C3CC(=O)N(c4ccc(Cl)c(Cl)c4)C3=O)CC2)=C(O)C1 (centres unmarked),-50.2
22,Cc1ccc2cc(C)c3nnc(SCC(=O)c4cccs4)n3c2c1C,-23.1
23,O=C(NCc1ccc2c(c1)OCO2)C1Cc2ccccc2CN1C(=O)c1ccco1 (centres unmarked),-59

row,SMILES,"hERG current change (%, negative = inhibition) at 10uM [%]"
1,CCn1c(=Nc2ccc(N3CCOCC3)cc2)ccc2ccccc21,-66.8
2,COc1cccc(CNc2nc3ccccc3n2CCN2CCCCC2)c1,-59.3
3,Cc1ccc(S(=O)(=O)c2cc3c(=O)n4cccc(C)c4nc3n(CC3CCCO3)c2=N)cc1C (centres unmarked),2.35
4,CCCc1cc(C(=O)Nc2ccccc2C(=O)OC)no1,7.76
5,O=C(O)c1ccc(S(=O)(=O)N2CCC3(CC2)CC(=O)c2ccccc2O3)cc1,11.5
6,Cc1cccc(NC(=O)CN2C(=O)CSC2=O)c1,14.5
7,CC(NC(=O)c1ccco1)C(=O)N1CCN(C(c2ccccc2)c2ccccc2)CC1 (centres unmarked),-15.7
8,C=CCn1c(=N)c(C(=O)NCCCOC)cc2c(=O)n3cccc(C)c3nc21,-73.5
9,O=c1cc(N2CCN(c3ccccc3)CC2)[nH]c(=O)n1Cc1ccc(F)cc1,-25.9
10,O=C(/C=C/c1cccc([N+](=O)[O-])c1)NCc1ccco1,-33
11,CCOC(=O)c1ccc(NC(=O)COc2ccccc2OC)cc1,2.1
12,CCc1cc(C(c2ccccn2)N2CCN(C)CC2)c(NC(=O)c2ccccc2)s1 (centres unmarked),-59.1
13,Br.CCN(CC)CCn1c(=N)n(CCOc2ccccc2)c2ccccc21,-53.6
14,CCCCCCCCN1C(=O)N(C)C(N(O)C(=O)NC)C1(C)C (centres unmarked),8.37
15,CCN1CCCC1CN(Cc1cc2cc(C)cc(C)c2[nH]c1=O)C(=O)Nc1ccccc1OC (centres unmarked),-61.4
16,CC(=O)Nc1ccc(S(=O)(=O)NC2=NCN(C)CN2)cc1,2.76
17,COc1ccc(/C=N/NC(=O)c2cccnc2)cc1CN1CCN(c2ccc(F)cc2)CC1,-51
18,COc1ccccc1N1CCN(C2CCN(C(=O)COc3ccccc3)CC2)CC1,-25.4
19,COc1ccc(S(=O)(=O)NCc2ccco2)c2ccccc12,-9.68
20,CN(C)CCn1cnc2c(c1=N)C(c1ccccc1)c1ccc3ccccc3c1O2 (centres unmarked),-79.2
21,O=C(N/N=C/c1ccc(O)c(O)c1O)/C(=C/c1ccc([N+](=O)[O-])cc1)NC(=O)c1ccccc1,12.4
22,O=C(NC1CCN(Cc2ccccc2)CC1)c1ccc(Cl)cc1Cl,-75
23,CC(C)(C)OC(=O)CNC(=O)c1nc[nH]c1C(=O)N1CCN(C(=O)OC(C)(C)C)CC1,-15.8

row,SMILES,"hERG current change (%, negative = inhibition) at 10uM [%]"
1,O=C(c1ccc(F)c(F)c1)N1CCC2(CC1)NCCc1[nH]cnc12,10.3
2,Cc1[nH][nH]c(=O)c1C=Nc1ccc(C(F)(F)F)cc1,17.4
3,Cc1cccc(N2CCN(CC(=O)Nc3ccc(-n4cnnn4)cc3)CC2)c1C,12.8
4,CCN(CC)c1ccc(NC(=O)CN2CCN(CC(=O)Nc3ccccc3F)CC2)cc1,-64.9
5,COc1ccc(NC(=S)N2CCN(c3ccc([N+](=O)[O-])cc3)CC2)cc1OC,-77.3
6,O=C(COc1ccc(Cl)cc1)N1CCCCC1,-5.82
7,O=C(NC1CCCCC1)C(c1ccc2ncccc2c1)N(Cc1ccccc1)C(=O)c1cccs1 (centres unmarked),-60.4
8,CCC[N+](C)(C)C(C)C(OC(C)=O)c1ccccc1.[I-] (centres unmarked),15.5
9,CCC(C)OC(=O)C[N+](C)(C)CCOC1CC2CCC1(C)C2(C)C.[Cl-] (centres unmarked),-17.3
10,COc1ccc(CCNC(=O)c2cccc(S(=O)(=O)NC(C)c3ccccc3)c2)cc1 (centres unmarked),6.04
11,CCn1c(CCC(=O)N(C)CC(=O)Nc2cccc(F)c2)nc2cc(S(=O)(=O)N(C)C)ccc21,-19.3
12,CCS(=O)(=O)n1nc(-c2ccccc2)nc1NCc1ccco1,-29.9
13,CCC(=O)N1N=C(c2ccc(Cl)cc2)CC1c1ccco1 (centres unmarked),0.74
14,CCN1CCCC1CNC(=O)C(=O)NC1CC1 (centres unmarked),10.3
15,O=C1c2ccccc2C(=O)N1CCCCN(C(=O)c1ccc([N+](=O)[O-])cc1)c1ccc(Cl)cc1,-3.93
16,O=S(=O)(NC1CCCCC1N1CCCCC1)c1ccc(Cl)cc1 (centres unmarked),-5.16
17,CC(=O)N(CC(=O)O)c1ccccc1,10.5
18,Cc1ccc(C(=O)c2ccccc2C(=O)OCC(=O)NC(C)(C)C)cc1,-0.829
19,O=C(CSc1nc2nccnc2c(=O)n1Cc1cccs1)Nc1ccccc1,-74.9
20,COC(=O)c1cnc(SCc2ccc([N+](=O)[O-])cc2)n1C,-32
21,NC(=O)C1CCCN(C(=O)c2ccc3nc(Cc4cccc(Cl)c4)oc3c2)C1 (centres unmarked),-11.5
22,CCC(C)NC(=O)CS(=O)Cc1nc(-c2cccc(OC)c2)oc1C (centres unmarked),2.84
23,COc1ccc(C(=O)c2c(C)oc3ccc(O)c(CN4CCOCC4)c23)cc1,-29.5
